Measured values from PubChem BioAssay AID1030 (National Center for Advancing Translational Sciences (NCATS), 2008).
Among all 220,000 compounds or so, about 16,000 (7.3%) were called active. A call without a number means that no potency is given here. Not shown: some 25% with an inconclusive outcome. This is one part of a sample in which actives are shown more often than they occur. The call rests on the fitted dose curve; in most records, active means well fitted inhibition curve with a large enough effect (not every such curve was filed as active); inconclusive means small, poorly fitted or top-dose-only effect, or another doubt; inactive means no such curve, though single readings can be large or run the other way.

molecular target: Aldehyde dehydrogenase 1A1 (Homo sapiens) (UniProt P00352); assay: qHTS Assay for Inhibitors of Aldehyde Dehydrogenase 1 (ALDH1A1); details: Purified ALDH1A1, NADH fluorescence, propionaldehyde substrate; series mostly up to 75.3 µM
Potency means the concentration at half of the fitted maximal effect.

Chain of Aldehyde dehydrogenase 1A1 (Homo sapiens) (P00352 whole entry, looked up): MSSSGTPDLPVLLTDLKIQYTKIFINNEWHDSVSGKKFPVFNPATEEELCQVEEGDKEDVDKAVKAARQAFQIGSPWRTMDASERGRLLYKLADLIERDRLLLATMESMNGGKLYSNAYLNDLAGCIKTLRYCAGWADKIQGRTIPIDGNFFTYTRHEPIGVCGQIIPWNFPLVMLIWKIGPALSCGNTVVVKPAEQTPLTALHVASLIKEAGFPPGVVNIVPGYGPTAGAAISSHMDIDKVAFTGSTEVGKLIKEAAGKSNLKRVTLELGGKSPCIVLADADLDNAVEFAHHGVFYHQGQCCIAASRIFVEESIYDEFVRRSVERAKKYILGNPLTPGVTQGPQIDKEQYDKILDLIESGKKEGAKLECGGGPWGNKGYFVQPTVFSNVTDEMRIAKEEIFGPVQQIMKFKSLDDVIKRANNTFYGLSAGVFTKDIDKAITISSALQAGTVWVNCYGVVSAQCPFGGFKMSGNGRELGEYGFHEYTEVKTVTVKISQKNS

Structure (SMILES) | Potency | activity, negative = inhibition
COc1ccc(CCNC(=O)CSc2nc3[nH]ncc3c(=O)n2-c2cccc(C(F)(F)F)c2)cc1OC | inactive | –
O=C1NC(c2ccc(-c3ccccc3[N+](=O)[O-])o2)C(C(=O)c2ccc(Cl)cc2)C(O)(C(F)(F)F)N1 (stereo not drawn) | 20 µM (active) | –
O=C(CCN1C(=O)c2ccncc2C1=O)Nc1cc(F)ccc1F | inactive | –
CCCCn1c(N)c(N(CC)C(=O)/C=C/c2ccco2)c(=O)[nH]c1=O | inactive | –
O=C(c1ccco1)N1CCN(C(=O)c2ccc(COc3ccc(F)cc3)o2)CC1 | 28.2 µM (active) | –
CN(C)/N=C/c1cc(Cl)cc([N+](=O)[O-])c1O | inactive | –
O=C(O)CCCC(=O)Nc1ccc(Oc2cccc(C(F)(F)F)c2)nc1 | inactive | –
Cc1nn(CC(=O)Nc2ccc3c(c2)OCO3)c(C)c1[N+](=O)[O-] | inactive | –
CCn1c(SCC(=O)N(C)C2CCS(=O)(=O)C2)nnc1-c1cccs1 (stereo not drawn) | inactive | –
O=C(Oc1ccccc1C(=S)N1CCCCC1)c1cc([N+](=O)[O-])cc([N+](=O)[O-])c1 | 8.91 µM (active) | –
Cc1cc(/C=C(/C#N)C(=O)Nc2ccc(Cl)cc2)c(C)n1-c1cccnc1 | inactive | –
Cn1cnnc1SCC(=O)Nc1ccc(N2CCOCC2)cc1 | inactive | –
OC(COc1ccccc1)Cn1cc(Br)cn1 (stereo not drawn) | inactive | –
OC[C@H]1O[C@@H](n2cnc3c(N[C@H]4CC5CCC4C5)ncnc32)[C@H](O)[C@@H]1O (stereo partly drawn) | inactive | –
Cc1[nH]n(C)c(=O)c1C(=O)c1c(-c2c(Cl)cccc2Cl)noc1C | 8.91 µM (active) | –
Cn1c(N)c(C(=O)COC(=O)/C=C/c2ccc(OC(F)F)cc2)c(=O)n(C)c1=O | inactive | –
CC(CC(=O)O)CC(=O)NNC(=O)c1cccc(Br)c1 (stereo not drawn) | inactive | –
Cc1ccc(C)c(NC(=O)CCC(=O)NNC(=O)c2cccs2)c1 | inactive | –
Cc1ccc(NC(=O)Cn2c(=O)n(CCC(=O)NC3CCN(Cc4ccccc4)CC3)c(=O)c3ccccc32)cc1 | inactive | –
CC/C(O)=C1\C(=O)CC(C)(C)CC1=NCCc1nc2ccccc2[nH]1 | inactive | –
COc1ccc(CCn2ccc(O)c(Cc3ccc(Cl)cc3Cl)c2=O)cc1OC | inactive | –
CCOC(=O)C1(Cc2cccc(OC)c2)CCCN(S(=O)(=O)c2cccnc2)C1 (stereo not drawn) | inactive | –
O=C(COC(=O)CNS(=O)(=O)c1ccccc1)NC12CC3CC(CC(C3)C1)C2 | inactive | –
Cc1cnc(NC(=O)CSc2nnc(-c3ccccc3)n2Cc2ccccc2)s1 | inactive | –
S=C(Nc1cccc(Cl)c1)Nc1ccc2cn[nH]c2c1 | 28.2 µM (active) | –
Cc1cc(C(=O)OC(C)C(=O)Nc2cccc(S(=O)(=O)N3CCOCC3)c2)c(C)o1 (stereo not drawn) | inactive | –

Structure (SMILES) | Potency | activity, negative = inhibition
COc1cccc(CNC(=O)CCC2CCCN(Cc3ccc(OC(F)F)cc3)C2)c1 (stereo not drawn) | inactive | –
Cc1nn(-c2ccccc2)c2c1C(c1ccc(F)cc1)C(C#N)=C(N)O2 (stereo not drawn) | 3.55 µM (active) | –
O=C(N/N=C/c1ccc2c(c1)OCO2)C(=O)N1CCCC1 | inactive | –
O=C(C1CCN(C2CCN(Cc3ccc4cc(F)ccc4n3)CC2)CC1)N1CCCC1 | inactive | –
C[N+]1(CC(O)COc2ccccc2)CCN(C(=O)c2ccc([N+](=O)[O-])cc2)CC1 (stereo not drawn) | inactive | –
Clc1cccc(-c2nc(NCC3CCCO3)c3ccccc3n2)c1 (stereo not drawn) | inactive | –
O=C1NC(=Nc2ccc(Cl)cc2)SC1Cc1cccc(Cl)c1Cl (stereo not drawn) | inactive | –
CCCN(CCC)S(=O)(=O)c1ccc(C(=O)NNC(=O)c2cc(OC)c(OC)c(OC)c2)cc1 | inactive | –
COc1cc(C2CC(=O)N3CN(Cc4ccccc4)CSC3=C2C#N)ccc1OCc1ccccc1 (stereo not drawn) | 10 µM (active) | –
Cc1ccc2nc(CC(=O)c3ccc4ccccc4c3)c(=O)[nH]c2c1 | – | 12.1% [at 13.5 µM] (inactive)
Cc1c(O)cc(O)c2c(=O)c(-c3ccc(O)cc3)coc12 | 25.1 µM (active) | –
COc1ccc2cc(-c3[nH]ncc3CNCCn3nc(C)cc3C)ccc2c1 | inactive | –
CCOC(=O)C(C(=O)OCC)C(C#N)c1ccccc1 (stereo not drawn) | inactive | –
NC(=O)C1CCN(C(=O)COc2cccc3cccnc23)CC1 | inactive | –
CCN(CC)S(=O)(=O)c1ccc(N2CCOCC2)c(C(=O)O)c1 | inactive | –
COCCNC(=S)N(Cc1cccnc1)Cc1ccc(OC)c(OC)c1 | inactive | –
CN(C)c1ccc(/C=N/NC(=O)c2ccc(Cn3cc(Br)cn3)o2)cc1 | 17.8 µM (active) | –
C=CCOc1c(CNn2cn[nH]c2=S)cccc1OC | inactive | –
O=C(c1snnc1-c1ccccc1)N1CCOCC1 | inactive | –
O=C(OCc1cc(Cl)ccc1OC(F)F)c1cccnc1 | inactive | –
CN(Cc1ccc2nsnc2c1)Cc1nc(Cc2cccc(F)c2)no1 | inactive | –
O=c1oc(/C=C/c2ccccc2)nc2ccccc12 | inactive | –
CNC(=S)N/N=C/c1ccc(N2CCOCC2)s1 | 8.91 µM (active) | –
CC(C)C(=O)Nc1cccc(NC(=S)NC(=O)C(c2ccccc2)c2ccccc2)c1 | 25.1 µM (active) | –
CO/N=C/c1cn(-c2ccc(Cl)cc2)nn1 | inactive | –
CCc1ccccc1NC(=O)c1cccs1 | 25.1 µM (active) | –

Structure (SMILES) | Potency | activity, negative = inhibition
O=C(CN(C(=O)c1csnn1)c1cccc(F)c1)NCc1ccc(F)cc1 | inactive | –
CSCC(=O)N1CCCC(C(=O)c2cc(F)ccc2F)C1 (stereo not drawn) | 10 µM (active) | –
OCCC1CN(Cc2ccc3nsnc3c2)CCN1C1CCCC1 (stereo not drawn) | inactive | –
Nn1c(Cc2cccc3ccccc23)nnc1SCC(=O)N1CC(=O)Nc2ccccc21 | 17.8 µM (active) | –
Cc1nnc(SCC(N)=O)n1CC1CCCO1 (stereo not drawn) | inactive | –
O=C(Nc1nc(-c2ccc(-c3ccccc3)cc2)cs1)c1cnccn1 | inactive | –
COc1cccc(C(=O)Oc2cc(C)[nH]c(=O)c2[N+](=O)[O-])c1 | inactive | –
C[C@@H]1CC[C@]2(O[C@@H](CCO)C[C@H](O)[C@H]2O)O1 | inactive | –
CC(C)(C)OC(=O)NCCCC1=CC2=CC(=O)C(C)(OC(=O)c3ccco3)C(=O)C2=CO1 (stereo not drawn) | inactive | –
Cc1c(N=Nc2ccc(N(C)C)cc2)c(=O)n(-c2ccccc2)n1C | inactive | –
CCOC(=O)N1CCN(Cc2nc(Cc3cccc(C(F)(F)F)c3)no2)CC1 | inactive | –
COc1ccc(CNC(=O)CCCn2nc(C)c([N+](=O)[O-])c2C)cc1 | 12.6 µM (active) | –
CCc1nnc(NC(=O)CSc2nnnn2-c2cccc(C(C)=O)c2)s1 | inactive | –
CSC1=N/C(=C\c2ccc3c(c2)OCO3)C(=O)S1 | inactive | –
COc1ccc(-c2nc(-c3ccccc3)oc2Nc2ccc3ccccc3c2)cc1 | inactive | –
CC1CCCCC1NC(=O)COC(=O)Cc1ccc(Br)cc1 (stereo not drawn) | inactive | –
Cc1ccnc(NC(=O)Cn2ccc([N+](=O)[O-])n2)c1 | inactive | –
Cc1ccccc1-c1ccc(C(=O)O)s1 | inactive | –
CN(C)CCCn1c(SCCN2C(=O)c3ccccc3C2=O)nc2ccccc2c1=O | 20 µM (active) | –
CCCn1nc(C(=O)N2CCCc3ccccc32)c2ccccc2c1=O | inactive | –
CCN(CC)CCNc1nc(-c2ccc(OC(F)F)cc2)c(C)s1 | inactive | –
CC(=O)c1ccccc1NC(=O)CC1(CC(=O)O)CCCCC1 | inactive | –
CCOC(=O)c1sc(NC(=O)COc2ncnc3ccccc23)c(C(=O)OCC)c1C | inactive | –
Cn1cccc1C(=O)N1CCC[C@@]2(CCN(Cc3nccs3)C2)C1 | inactive | –
Cc1nc(-c2ccc(Cl)cc2)sc1C(=O)CBr | 12.6 µM (active) | –
CC12C(=O)N(c3ccccc3)C(=O)C1C(c1ccccc1)N1CCCN12 (stereo not drawn) | inactive | –

Structure (SMILES) | Potency | activity, negative = inhibition
Cc1ncn(C23CC4CC(CC(O)(C4)C2)C3)n1 | inactive | –
Cn1nc(-c2ccccc2)c(CO)c1Sc1ccccc1 | inactive | –
CNC(=O)C(=O)N/N=C/c1ccccn1 | inactive | –
COc1cccc2cc(/C(C)=N/NC(=O)c3ccco3)oc12 | inactive | –
O=C(/C=C/c1ccccc1Cl)Nc1ccc(S(=O)(=O)Nc2ncccn2)cc1 | inactive | –
O=C(Nc1ccc(S(=O)(=O)Nc2ncccn2)cc1)c1cncc(Br)c1 | inactive | –
O=C(CCc1ccccc1)Nc1ncc([N+](=O)[O-])s1 | inactive | –
Cc1ccc(-c2cn(S(=O)(=O)c3cccc([N+](=O)[O-])c3)nc2N)cc1 | inactive | –
O=C(Nc1ccc2cn[nH]c2c1)c1ccc(S(=O)(=O)N2CCOCC2)cc1 | inactive | –
CCC(CC)C(=O)Nc1ccc(S(=O)(=O)Nc2nccs2)cc1 | inactive | –
CCOc1ccc(S(=O)(=O)Nc2ccncc2)c(C)c1C | inactive | –
Nc1nc(SCc2ccccc2Cl)n[nH]1 | inactive | –
Cc1ccc(NC(=S)N(CCN2CCCCC2)Cc2ccco2)cc1C | inactive | –
Cc1cc(C)c(C#N)c(SCC(=O)Nc2ccccc2)n1 | inactive | –
CCc1cc2c(=O)c(-c3nc4ccccc4n3C)c(CCCC(=O)O)oc2cc1OC(=O)C(C)(C)C | inactive | –
CCCCC(=O)Nc1ccc(C(=O)Nc2cc(C(F)(F)F)ccc2Cl)cc1 | inactive | –
O=C(CSc1nnnn1C1CCCC1)Nc1ccc2c(c1)OCCO2 | 6.31 µM (active) | –
COc1ccccc1CSc1nc2ccccc2[nH]1 | inactive | –
CCOC(=O)CSc1ccccn1 | inactive | –
O=C(c1cccs1)C1C(c2ccc(Br)cc2)NC(=S)NC1(O)C(F)(F)F (stereo not drawn) | 3.16 µM (active) | –
O=C(NCCc1c[nH]c2ccccc12)c1cc2ccccc2oc1=O | inactive | –
CC(C)NC(=O)c1ccc(Cl)cc1Cl | inactive | –
COc1ccc(C)cc1NC(=O)CSc1nnc(CC(=O)Nc2ccccc2F)n1C | inactive | –
N#Cc1c(/N=C/N2CCCC2)oc(-c2ccccc2)c1-c1ccccc1 | 7.94 µM (active) | –
Cn1ccc(NC(=O)Nc2ccc(Cl)cc2)n1 | inactive | –
